{"source": "PubChem BioAssay (NCI)", "note": "This is part of a sample that, as a whole, favours compounds with a hit. Of some 83,000 tested, about 20% had one in any assay.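 Negative percent growth values reflect cell death: -40 means 40% of the cells present at the start died, and -100 means all died.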 The source made the active and inactive calls.", "data": [{"test_system": "LOX IMVI melanoma", "experiment": "NCI-60 one-dose screen, 48 h (100 = growth as untreated, 0 = no growth, -100 = all killed)", "settings": "10 µM unless noted", "procedure": "Growth inhibition of the LOX IMVI human tumor cell line is measured as a screen for anti-cancer activity. Cells are grown in 96 well plates and exposed to the test compound for 48 hours. Compounds are tested at a single concentration, which is 10^-5 M for most compounds. The reported endpoint is percent growth (GI% or GIPRCNT), where numbers from 0 - 100% represent growth inhibition, and numbers from -100% - 0 represent cell death. For example, a value of 40 represents 60% growth inhibition. A value of 0 means no net growth occurred over the course of the experiment. A value of -40 indicates 40% of cells at the beginning of the experiment died by the end of the experiment. A value of -100 means all cells are dead at the end of the experiment.\nNCI-60 Human Tumor Cell Lines Screen was performed using the standard one-dose NCI protocol, which is described in more detail at https://dtp.cancer.gov/discovery_development/nci-60/default.htm.\nCompounds with GIPRCNT values below 10 were considered active. Activity score was based on GIPRCNT using the following formula: […]\nScore is 0 for GIPRCNT values of 100 or above, 50 for GIPRCNT values of 0, and 100 for GIPRCNT values of -100.", "values": [{"compound": "COc1ccc(S(=O)(=O)NCCCNc2nccc(-c3c(-c4cccc([N+](=O)[O-])c4)nc4sccn34)n2)cc1", "growth": "30.1% (inactive)"}, {"compound": "Cc1nn(-c2ccc(Cl)cc2)c2ncnc(N/N=C/c3cccc([N+](=O)[O-])c3)c12", "growth": "93.4% (inactive)"}, {"compound": "COc1cccc(/C=C2\\Oc3cc(OCCCN4CCCC4)ccc3C2=O)c1", "growth": "20.6% (inactive)"}, {"compound": "CO[C@H]1NC(=O)N(S(=O)(=O)c2ccc(Cl)cc2)[C@@H]1OC", "growth": "105% (inactive)"}, {"compound": "COc1cc2c(c(OC)c1OC)-c1ccc(N)c(=O)cc1[C@@H](NC(C)=O)CC2", "growth": "25% (inactive)"}, {"compound": "O=[N+]([O-])c1cccc(-c2nc3sccn3c2-c2ccnc(NCCCNS(=O)(=O)c3ccc(Cl)cc3)n2)c1", "growth": "35.4% (inactive)"}, {"compound": "CCN1C(=O)N(CC)C2C1NN=c1s/c(=C\\c3cccnc3)c(=O)n12", "note": "(stereo not given)", "growth": "46% (inactive)"}, {"compound": "C=C[C@@H]1C[C@H](O)Cc2ccccc2N1", "growth": "104% (inactive)"}, {"compound": "CCN(CC)CCCNc1nccc2ccc(Cl)cc12", "growth": "94.7% (inactive)"}, {"compound": "CCOC(=O)c1c(NS(=O)(=O)c2ccc(C)cc2)sc2c1CCC1(C2)OCCO1", "growth": "98.9% (inactive)"}, {"compound": "COc1ccc(S(=O)(=O)n2ccc(-c3ccc4c(c3)CCC(C)(C)O4)n2)cc1OC", "growth": "76.7% (inactive)"}, {"compound": "S=C(S)NCCc1c[nH]c2ccccc12", "growth": "87.2% (inactive)"}, {"compound": "COc1ccc2[nH]c(=O)c3c4ccccc4cn3c2c1", "growth": "4.23% (active)"}, {"compound": "COP(=O)(OC)/C(=N\\NS(=O)(=O)c1ccc(C)cc1)c1ccccc1", "growth": "102% (inactive)"}, {"compound": "Nc1nc(=O)c2ccccc2s1", "growth": "104% (inactive)"}, {"compound": "COc1ccncc1S(=O)(=O)NC(=O)Nc1ccc(Cl)c(Cl)c1", "growth": "64.9% (inactive)"}, {"compound": "COc1cc(C2CC(c3ccc4c(c3)OCO4)=NN2C(C)=O)cc(OC)c1OC", "note": "(stereo not given)", "growth": "35.7% (inactive)"}, {"compound": "COC(=O)c1nc(-c2ccccc2)oc1S(=O)(=O)N1CCN(c2cccc(Cl)c2)CC1", "growth": "44.3% (inactive)"}, {"compound": "O=C(N/N=C/C=C\\c1ccccc1)C(=O)N/N=C/C=C/c1ccccc1", "growth": "94% (inactive)"}, {"compound": "CCCCCCCCCCCCNC(=O)[C@H]1CSC(c2cc(Br)cs2)N1", "note": "(stereo not given in full)", "growth": "-86.4% (active)"}, {"compound": "COc1cc2c(cc1O)CCN1C[C@@H](CC(C)C)[C@@H](O)C[C@@H]21", "growth": "97.8% (inactive)"}, {"compound": "C=C1C(=O)O[C@@H]2[C@@H]3O[C@@](C)(CC/C=C(\\C)CCC[C@@H]2C)[C@H](O)C[C@@H]13", "growth": "44% (inactive)"}, {"compound": "CC[N+](CC)=c1cc2oc3cc(N(C)C)ccc3nc-2cc1C", "growth": "16.8% (inactive)"}, {"compound": "Cc1ccc(S(=O)(=O)NCCNc2cc(-c3cn(C(C)(C)C)nc3-c3cccc(O)c3)ccn2)cc1", "growth": "47.4% (inactive)"}, {"compound": "C=C1CCC2C3(C)COC(c4c(OC)cccc4OC)OC3CCC2(C)C1C/C=C1/C(=O)OCC1O", "note": "(stereo not given)", "growth": "15.7% (inactive)"}, {"compound": "Cn1c(=O)c2[nH]c(C3CC=CCC3)nc2n(C)c1=O", "note": "(stereo not given)", "growth": "105% (inactive)"}, {"compound": "C=C1C(=O)O[C@H]2[C@H]1CC/C(Cn1cc(CNC(=O)Cc3cn(C(=O)c4ccc(Cl)cc4)c4ccc(OC)cc34)nn1)=C\\CC[C@@]1(C)O[C@@H]21", "growth": "-82% (active)"}, {"compound": "CCCCCCCC/C=C/CCCCCCCC1=NC(C)(C)CN1C(C)(C)CO", "growth": "-100% (active)"}, {"compound": "c1ccc(-c2cn(-c3ccccc3)c(-c3ccccc3)n2)cc1", "growth": "69.3% (inactive)"}, {"compound": "O=C(Nc1ccc(Cl)c(Cl)c1)NS(=O)(=O)c1cnccc1Oc1ccc(F)cc1", "growth": "83.3% (inactive)"}, {"compound": "NC(=S)N/N=C(/CCN1CCCC1)CC(C1=C(O)C2=CCCCC2OC1=O)c1ccccc1", "note": "(stereo not given)", "growth": "56% (inactive)"}, {"compound": "C=C(C)[C@@H]1C[C@@H]2Cc3cc(F)ccc3N1O2", "growth": "94.6% (inactive)"}, {"compound": "N/C(=N\\C(N)=N\\c1nc2ccccc2s1)c1cccc(Br)c1", "growth": "33.2% (inactive)"}, {"compound": "COc1ccc(C(=O)n2nc(/C=C/c3ccc(O)c(OC)c3)cc2/C=C/c2ccc(O)c(OC)c2)cc1", "growth": "4.5% (active)"}, {"compound": "C=C[C@@H]1C[C@@H]2Cc3cc(Cl)ccc3N1O2", "growth": "92.5% (inactive)"}, {"compound": "S=c1[nH]nc(-c2cc3ccc2CCc2ccc(cc2)CC3)n1-c1ccccc1", "growth": "98% (inactive)"}, {"compound": "CCN(CC)c1ccc(CNc2ccnc3ccccc23)cc1", "growth": "54.7% (inactive)"}, {"compound": "COc1ccc2c(c1)C(c1cc(OC)c3c(c1)OCO3)C1=C(COC1=O)N2", "note": "(stereo not given)", "growth": "20.1% (inactive)"}, {"compound": "COc1ccc(C2=CC(c3cc(OC)c(OC)c(OC)c3)NC(=O)N2)cc1OC", "note": "(stereo not given)", "growth": "7.04% (active)"}, {"compound": "Cc1cccc(/C=N/Nc2cc(C)c3cccc(C)c3n2)n1", "growth": "102% (inactive)"}]}]}
